Data: the supplement of paper PMC3545927
The list shows a part of the results. No count for the full screen is at hand.

Molecular target: furin, P09958
Assay: furin cleavage Z-score vs untreated control; higher = more cleavage, active = 3.5 or more, inactive = 1 or less, 8 variable residues between constant flanks
Procedure, shortened: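 Purified furin digested bead-held 8-mer peptide–cDNA fusions at 1:10 enzyme:substrate in 0.01 ml of 50 mM HEPES pH 7.5 with CaCl2 and NaCl for 7.5, 15 or 30 min. The cleavage Z-score compares sequencing counts of released DNA with furin-free reactions on a log scale, with lowess adjustment and median absolute deviation scaling.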

Chain of furin, P09958 (P09958 whole entry): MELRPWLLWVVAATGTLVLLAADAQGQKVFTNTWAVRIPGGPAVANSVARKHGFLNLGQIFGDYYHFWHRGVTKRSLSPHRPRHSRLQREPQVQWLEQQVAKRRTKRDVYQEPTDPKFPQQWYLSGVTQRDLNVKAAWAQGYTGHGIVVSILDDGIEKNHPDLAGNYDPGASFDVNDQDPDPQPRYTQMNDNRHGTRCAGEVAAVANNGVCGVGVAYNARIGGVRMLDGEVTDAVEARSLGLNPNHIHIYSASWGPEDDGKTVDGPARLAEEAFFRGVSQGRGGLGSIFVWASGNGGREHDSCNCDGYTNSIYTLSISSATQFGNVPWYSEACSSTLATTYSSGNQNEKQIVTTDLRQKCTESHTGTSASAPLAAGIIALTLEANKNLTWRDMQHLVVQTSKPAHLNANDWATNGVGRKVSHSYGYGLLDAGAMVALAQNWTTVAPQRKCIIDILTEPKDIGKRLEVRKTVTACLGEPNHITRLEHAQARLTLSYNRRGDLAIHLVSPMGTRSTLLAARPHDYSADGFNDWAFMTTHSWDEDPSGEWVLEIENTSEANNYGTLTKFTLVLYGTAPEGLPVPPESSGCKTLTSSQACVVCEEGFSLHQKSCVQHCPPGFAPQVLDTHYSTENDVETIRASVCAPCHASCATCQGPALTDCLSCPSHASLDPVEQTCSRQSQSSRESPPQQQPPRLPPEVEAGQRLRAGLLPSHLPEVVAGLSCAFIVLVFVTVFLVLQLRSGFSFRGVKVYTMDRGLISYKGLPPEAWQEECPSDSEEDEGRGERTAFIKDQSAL

| Sequence | furin cleavage Z-score (7.5 min) | furin cleavage Z-score (15 min) | furin cleavage Z-score (30 min) |
| --- | --- | --- | --- |
| CASLTPCTCGAGNASASA [HC720] | -1.42 (inactive) | -1.23 (inactive) | -1.24 (inactive) |
| CALEECSQHLAGNASASA [HC1665] | 0.42 (inactive) | 0.627 (inactive) | 0.0701 (inactive) |
| CAAKSRPVRDAGNASASA [FS-522] | 8.85 (active) | 8.99 (active) | 6.37 (active) |
| CARKSRPVSVAGNASASA [FS-2273] | 0.443 (inactive) | -0.359 (inactive) | 1.47 |
| CARVKRIFYQAGNASASA [FS-2530] | 1.69 | -1.51 (inactive) | 0.645 (inactive) |
| CARVKRGWVWAGNASASA [FS-2101] | 2.07 | 4.37 (active) | 8.77 (active) |
| CARSKRSWMWAGNASASA [FS-2459] | 0.863 (inactive) | 2.1 | 6.05 (active) |
| CARSKRGWVWAGNASASA [FS-2605] | 0.844 (inactive) | 3.21 | 4 (active) |
| CARPKRGWVWAGNASASA [FS-2164] | -0.398 (inactive) | -0.529 (inactive) | 2.44 |
| CARVESENKVAGNASASA [HC1282] | 0.35 (inactive) | -0.0116 (inactive) | 1.18 |
| CARVKRGSKVAGNASASA [FS-2100] | 2.43 | 3.33 | 4.45 (active) |
| CAAKSVCGPVAGNASASA [HC410] | -0.0296 (inactive) | 1.97 | -1.19 (inactive) |
| CAVYNHLTPLAGNASASA [HC635] | -0.863 (inactive) | 0.0646 (inactive) | -0.69 (inactive) |
| CAEEPCHRPSAGNASASA [HC2332] | 0.704 (inactive) | 0.583 (inactive) | -1.24 (inactive) |
| CARVARLLSAAGNASASA [FS-3114] | -1.2 (inactive) | 0.294 (inactive) | -1.59 (inactive) |
| CAFLKRSGRDAGNASASA [FS-1324] | 4.93 (active) | 3.96 (active) | 4.12 (active) |
| CARVWRDSFLAGNASASA [FS-2407] | -0.29 (inactive) | 1.62 | 0.504 (inactive) |
| CAKLKRSHELAGNASASA [FS-2868] | 0.465 (inactive) | 2.2 | 1.3 |
| CARVARSGRDAGNASASA [FS-3115] | 2.88 | 2.99 | 4.3 (active) |
| CARVARSRELAGNASASA [FS-1842] | 4.74 (active) | 5.44 (active) | 7.45 (active) |
| CATPAETTVRAGNASASA [HC926] | -0.713 (inactive) | 1.4 | -0.157 (inactive) |
| CAGALVAFKIAGNASASA [HC1091] | -1.03 (inactive) | -0.999 (inactive) | -1.45 (inactive) |
| CAMGSSYGFQAGNASASA [HC1464] | 0.332 (inactive) | -0.28 (inactive) | -0.392 (inactive) |

| Sequence | furin cleavage Z-score (7.5 min) | furin cleavage Z-score (15 min) | furin cleavage Z-score (30 min) |
| --- | --- | --- | --- |
| CAEHVRKLRSAGNASASA [FS-990] | 9.51 (active) | 9.45 (active) | 7.69 (active) |
| CAEHFRKKRSAGNASASA [FS-1450] | 13.1 (active) | 12 (active) | 10.4 (active) |
| CASYFRKKRSAGNASASA [FS-1288] | 10.9 (active) | 10.4 (active) | 8.85 (active) |
| CAVVCCSMSDAGNASASA [HC2091] | -0.81 (inactive) | 0.345 (inactive) | -0.759 (inactive) |
| CALCECYDAGAGNASASA [HC919] | -0.871 (inactive) | 0.625 (inactive) | -1.3 (inactive) |
| CAGHVKNGTMAGNASASA [HC1179] | 0.572 (inactive) | 0.821 (inactive) | 0.846 (inactive) |
| CARIKKDKKEAGNASASA [FS-2951] | -1.75 (inactive) | -0.739 (inactive) | -0.88 (inactive) |
| CARIRRDANEAGNASASA [FS-3189] | 13.3 (active) | 13.5 (active) | 9.85 (active) |
| CARIRRDVRVAGNASASA [FS-1899] | 8.22 (active) | 10.4 (active) | 7.12 (active) |
| CARIRRGTDEAGNASASA [FS-1956] | 12.4 (active) | 12.2 (active) | 8.37 (active) |
| CARFSKSADEAGNASASA [FS-2927] | -0.221 (inactive) | -0.408 (inactive) | -0.912 (inactive) |
| CAVALSTTGEAGNASASA [HC843] | -1.85 (inactive) | -1.96 (inactive) | -0.758 (inactive) |
| CARGARGVRVAGNASASA [FS-2929] | -0.658 (inactive) | -0.415 (inactive) | -0.385 (inactive) |
| CAEVPCHRPGAGNASASA [HC2416] | -0.244 (inactive) | -0.922 (inactive) | 0.598 (inactive) |
| CATKVCGAPPAGNASASA [HC441] | 0.138 (inactive) | 0.123 (inactive) | -0.197 (inactive) |
| CARPRRFFPGAGNASASA [FS-1964] | -0.922 (inactive) | -0.718 (inactive) | -0.224 (inactive) |
| CARPRRGSLRAGNASASA [FS-2502] | -1.01 (inactive) | -0.431 (inactive) | 1.07 |
| CARPRRSAPKAGNASASA [FS-3200] | 8.12 (active) | 8.75 (active) | 6.05 (active) |
| CARPRRRLGPAGNASASA [FS-2503] | 0.585 (inactive) | 1.48 | 1.2 |
| CARPRRSAGKAGNASASA [FS-2059] | 6.62 (active) | 6.92 (active) | 6.48 (active) |
| CARPRRGSHPAGNASASA [FS-2359] | 0.189 (inactive) | 1.65 | 2.41 |
| CARPRRSAHRAGNASASA [FS-1863] | 8.93 (active) | 9.74 (active) | 8.89 (active) |
